ChEMBL document CHEMBL3988442, “University of Dundee, Small-Polar-MMV Screening Library” (2021)
Hit rate of the full screen: of about 48,000 compounds, about 13,000 (27%) showed an effect of 50% or more. This is one part of the list.

tested on: Wolbachia pipientis; test: Anti-Wolbachia Cell-Based Screen; type: functional; design: scale not given: in the data most compounds retested in dose-response had high values; details: 5 µM

| Compound | Percent Effect |
| --- | --- |
| COc1ccc2c(C)c(C(=O)NC3CCCOC3)oc2c1 (stereo unspecified) | -7.174% |
| Cc1ccc(OCCN(C)Cc2nccn2C)c(C)c1 | 1.849% |
| CC(C)C(=O)N1CCCC12CCN(C(=O)c1ccno1)C2 (stereo unspecified) | -2.946% |
| O=C1CN(Cc2cnc3c(-c4ccccc4)cnn3c2)CCCN1 | -7.334% |
| Cc1cc(Cl)ccc1-n1ncc(C(=O)N(C)CCc2ccccn2)c1N | 185.4% |
| CNC(=O)CN1CC[C@H]2CN(C(=O)c3ccoc3)C[C@H]2C1.O=C(O)C(F)(F)F | 90.52% |
| CNC(=O)CNC(=O)Nc1ccc(F)c(Br)c1 | 3.521% |
| O=C(CC1CC1)N1CCC2(CC1)CN(CCn1cccn1)C(=O)CO2 | 0.04038% |
| CCS(=O)(=O)N(C)C1CCN(c2cccc(F)c2C(C)=O)CC1 | 1.671% |
| CC(NC(=O)N1CCC(n2cncn2)CC1)c1ccc(F)cc1F (stereo unspecified) | -3.93% |
| Cc1ccnc(NS(=O)(=O)c2cc(C(N)=O)n(C)c2)c1 | 8.268% |
| Cc1ccc(S(=O)(=O)N2CCC(S(C)(=O)=O)CC2)cc1C | 132.3% |
| CC1(C)CCC(CC(=O)O)c2ccccc21 (stereo unspecified) | 8.259% |
| COC1(CNS(=O)(=O)c2ccccc2Br)CCSC1 (stereo unspecified) | -11.32% |
| COc1cc(-c2cccc3c2OC(CN)C3)cc(OC)c1OC (stereo unspecified) | 1.955% |
| CCc1nnc(Nc2cc(C)nc(C3CN(C(C)=O)CCO3)c2)s1 (stereo unspecified) | 108.4% |

| Compound | Percent Effect |
| --- | --- |
| CCc1ccc(CN(C)C(=O)c2ccc(CSc3nnc[nH]3)o2)nc1 | -27.23% |
| CCn1cc(NC(=O)NCCc2ccc3c(c2)OCO3)cn1 | 124.8% |
| COc1nn(C)cc1C(=O)N1CCC(c2nnc(-c3ccsc3)o2)CC1 | 120.9% |
| O=C(Nc1cccn(Cc2ccccc2)c1=O)c1ccncc1F | -8.682% |
| Cc1cnc(C(=O)N2CCc3ncnc(-c4cnn(C)c4)c3CC2)cn1 | 103.6% |
| COc1cc(NC2CCCN(c3ncccn3)C2)cc(OC)c1 (stereo unspecified) | 107.2% |
| CCCOCCN1CCC2(CC1)CC(=O)N(Cc1cc(F)cc(F)c1)C2 | 102.6% |
| O=C(NC1CCN(c2ccc(-c3ccccc3F)nn2)C1)c1cc[nH]n1 (stereo unspecified) | 3.887% |
| C=C(C)CN(CC)C(=O)c1cc(Cl)ccc1NS(C)(=O)=O | -12.97% |
| Cn1cc(C[C@H]2[C@H](O)CCN2C(=O)C2CCCC2)cn1 | -2.611% |
| Cc1ncc(CN2CCC(n3cc(-c4ccc(F)cc4)nn3)CC2)cn1 | 6.515% |
| CCn1cc(CN2CCCN(C(=O)c3ccc(C)o3)CC2)cn1 | 126.6% |
| CC(C)(C(=O)NCCCC(N)=O)c1cccc(Br)c1 | 6.793% |
| CC(C)OCCC(=O)N(C)c1ccc(F)c(Cl)c1 | 3.103% |
| N#Cc1ncn(CCS(=O)(=O)c2ccccc2)n1 | 11.97% |
